Test results: PubChem BioAssay (NCI)
Compounds without any hit were thinned out: in the full panel of roughly 79,000, 15% have a hit. Calls of active or inactive are those of the source. No stated cut-off is given here; in the data, active means growth inhibition above about 70%; inactive means the rest.

Assay: NCI Yeast Anticancer Drug Screen. Data for the rad50 strain (AID 155);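 further: 0% = growth of vehicle-only cultures of the same strain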
Conditions: S. cerevisiae rad50 strain growth inhibition; at 50.0 µM; active compounds read high
Method in brief: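 Relative growth inhibition (compound vs vehicle) was measured in yeast with a defined repair-gene alteration.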

| SMILES | growth inhibition |
| --- | --- |
| COc1ccc(CN2CCCN(Cc3ccc(OC)cc3OC)C2c2ccc(N(CCCl)CCCl)cc2)c(OC)c1 | 71% (active) |
| [Cl][Pt+2][Cl].[NH-]c1ccc([N+](=O)[O-])cc1[NH-] | 63.8% (inactive) |
| O=C(Oc1ccc(S(=O)(=O)F)cc1F)c1ccccc1Cl | 99.2% (active) |
| Oc1c(I)cc(I)cc1I | 38% (inactive) |
| CCCCCCCCCCCCCCCC[N+](C)(C)CCOS(C)(=O)=O | 91.2% (active) |
| CN(C)CC1(N)C(=O)NC(=O)NC1=O | 75.7% (active) |
| CC1=C(O)C(=O)C=C2C1=CC=C1[C@@]2(C)CC[C@@]2(C)[C@@H]3C[C@](C)(C(=O)O)CC[C@]3(C)CC[C@]12C | 90% (active) |
| CCC[CH2][Sn]([CH2]CCC)([N]=C=S)[N]=C=S | 97.9% (active) |
| O=C(C[n+]1ccccc1)C1CCc2ccccc2C1 (stereo unspecified) | 9.25% (inactive) |
| [Cl][Pt][Cl].c1ccc([AsH](CC[AsH](c2ccccc2)c2ccccc2)c2ccccc2)cc1 | 98.8% (active) |
| COc1cc(/C=C\[N+](=O)[O-])ccc1O | 99.2% (active) |
| Cc1sc(Cc2ccccc2)nc1-c1ccc(N=Cc2ccc(N(CCCl)CCCl)cc2)cc1 | 96.2% (active) |
| CC1(C)C2CCC([CH2][Hg][Cl])C1C2 (stereo unspecified) | 98.8% (active) |
| CC12C(=O)C=CCC1=CCC1C2CCC2(O)C(=O)OC3(C)C4CC5(C)C(COC16OC23C5C6=O)C(=O)O4 (stereo unspecified) | 78.8% (active) |
| O=C(CBr)OCC(Br)CBr (stereo unspecified) | 99.2% (active) |
| S=c1[nH]c2ccccc2s1.[Pb] | 93.7% (active) |
